Source: PubChem BioAssay
Compounds with a hit are over-represented: about 4.6% of the library has one in this group of screens.
DAX1 inh-1: NR0B1 (DAX1) inhibition | HEK293 Gal4-DAX1 luciferase reporter, luminescence | inhibition, % at 6.75 µM | hit rate 0.99% among 340,000 | AID 504766;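 active means inhibition above the mean over all tested compounds plus 3 SD, cut at about 4.2% in these data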;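 further: inhibition shows as a rise in luminescence from relieved DAX1 repression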
hcDAF-12 act: activators of H. contortus DAF-12 nuclear receptor; activation, % at 6.8 µM; AID 652067; HEK293 hcDAF-12 lit1-tk-luc reporter, luminescence; 0% DMSO, 100% Δ7-dafachronic acid; hit rate 1.4% among 370,000;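 active means activation above the mean of all tested compounds plus 3 SD, cut at about 5.5% in these data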
DAX1 inh-2: DAX1 (NR0B1) inhibition, primary screen | HEK293T StAR-luciferase reporter, SF-1/DAX-1 repression relief | inhibition, % at 6.8 µM | hit rate 1.1% among 370,000 | AID 652010;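 active means inhibition above the mean over all tested compounds plus 3 SD, cut at about 3.6% in these data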;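 further: higher inhibition means more luminescence from relief of DAX-1 repression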
ssDAF12 agonist: S. stercoralis DAF-12 activation, primary screen; HEK293 ssDAF-12/GRIP1 lit1-tk-luc reporter, luminescence; % of 3 µM dafachronic acid response; activation, % at 6.8 µM; hit rate 1% among 370,000; AID 652126;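 active means activation above the mean over all tested compounds plus 3 SD, cut at about 0.9% in these data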
hgDAF-12 ag: hgDAF-12 agonism, primary luciferase screen; activation, % at 6.8 µM; HEK293 GAL4-hgDAF12 UAS-luciferase reporter, agonist luminescence; normalized to butyrate control; hit rate 1.8% among 370,000;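 active means activation above a cutoff set at the mean of all screened compounds plus 3 SD, cut at about 10% in these data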
Wee1 degr inh: human Wee1 degradation inhibition, primary screen. P30291. HeLa Luc-Wee1K328M stability, luciferase luminescence; 100% = proteasome inhibitor MG132 effect. reporter increase, % at 5 µM. hit rate 1.2% among 220,000;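 active means activation above the mean of all tested compounds plus 3 SD, set per screening run, cut at about 8.8% in these data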;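 further: cells exposed to compound for 20 h before luminescence read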
Target sequence (P30291 whole entry K328M): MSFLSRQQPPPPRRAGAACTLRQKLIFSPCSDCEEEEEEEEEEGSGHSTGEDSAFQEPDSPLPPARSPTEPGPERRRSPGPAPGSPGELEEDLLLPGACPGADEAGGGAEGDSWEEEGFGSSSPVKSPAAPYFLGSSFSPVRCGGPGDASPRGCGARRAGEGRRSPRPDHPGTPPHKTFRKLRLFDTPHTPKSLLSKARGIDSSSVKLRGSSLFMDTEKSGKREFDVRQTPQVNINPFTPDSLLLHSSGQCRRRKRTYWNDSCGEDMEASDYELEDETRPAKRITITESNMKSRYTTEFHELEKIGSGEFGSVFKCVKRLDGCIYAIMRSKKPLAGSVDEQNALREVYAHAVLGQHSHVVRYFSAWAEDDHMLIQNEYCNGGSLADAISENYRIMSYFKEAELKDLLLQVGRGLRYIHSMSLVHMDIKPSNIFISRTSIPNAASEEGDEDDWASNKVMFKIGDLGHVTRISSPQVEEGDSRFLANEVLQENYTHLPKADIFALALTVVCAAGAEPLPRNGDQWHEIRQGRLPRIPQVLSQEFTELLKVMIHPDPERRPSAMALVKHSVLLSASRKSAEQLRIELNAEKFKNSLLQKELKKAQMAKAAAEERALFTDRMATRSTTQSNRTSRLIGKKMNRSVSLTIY
Large screens that a line does not name were inactive.

CCCSc1nnc(NC(=O)c2ccco2)s1	DAX1 inh-1 6.1
C=CCN(Cc1ccc2c(c1)OCO2)C(C#Cc1ccccc1)c1ccccc1C(F)(F)F (centres undefined)	none (no result: DAX1 inh-1, Wee1 degr inh)
Cc1noc(NS(=O)(=O)c2ccc(N/C=C\C(=O)c3cccc4ccccc34)cc2)c1C	DAX1 inh-1 6.6
COc1ccc(CN2C3=NC(c4ccccc4)CC(=O)N3/C(=C\c3ccccc3)C2c2ccccc2)c(OC)c1 (centres undefined)	none (no result: DAX1 inh-1, DAX1 inh-2, Wee1 degr inh)
Cc1ccc(C)c(NC(=O)CCC(=O)N/N=C/c2ccc3c(c2)OCO3)c1	Wee1 degr inh 10
O=C(CCCc1ccccc1)Nc1ccccc1[N+](=O)[O-]	DAX1 inh-1 5.0 (no result: Wee1 degr inh)
CN(CC(=O)Nc1ccc(Cl)c(C(F)(F)F)c1)C(=O)COC(=O)C1CC2CCCC(C1)C2=O (centres undefined)	none (no result: Wee1 degr inh)
COc1cc(NC(=O)N[C@@H](Cc2c[nH]c3ccccc23)C(=O)O)c(C(=O)O)cc1OC	none (no result: Wee1 degr inh)
CCCCN1CC(=O)N2[C@H]3c4ccc(OC)cc4OC[C@@H]3[C@H](C(=O)OCC)[C@]2(C)C1=O	none (no result: Wee1 degr inh)
COc1ccc(S(=O)(=O)Cc2ccc(C(=O)NC3CC3)o2)cc1	DAX1 inh-1 13
O=C(O)c1ccc(Nc2nc(-c3ccc([N+](=O)[O-])cc3)nc3ccccc23)cc1	hcDAF-12 act 5.6 (no result: Wee1 degr inh)
Cc1cc(C)c(C#N)c(SCC(=O)Nc2cc(C)on2)n1	hgDAF-12 ag 10.5 (no result: Wee1 degr inh)
CCc1ccc(OCCNC(=O)c2ccc(S(=O)(=O)N(C)C)cc2)cc1	Wee1 degr inh 9.9
CCOc1ccc(N2C(=O)c3ccccc3NC2(C)CC)cc1 (centres undefined)	DAX1 inh-2 3.7, hgDAF-12 ag 12 (no result: Wee1 degr inh)
Clc1nnc(NN=C2CCCC2)c2ccccc12	ssDAF12 agonist 1.3
O=C(CSc1nnc(SCc2ccc(Cl)cc2)s1)N/N=C/c1c[nH]c2ccccc12	hcDAF-12 act 5.6
S=C(c1ccc(-c2ccccc2Cl)o1)N1CCCCC1	hgDAF-12 ag 11.7
O=C(NCCc1nc2ccccc2[nH]1)c1ccc(F)cc1	none (no result: hcDAF-12 act, DAX1 inh-2, ssDAF12 agonist, hgDAF-12 ag)
Cc1cccc(C)c1N(CC(=O)Nc1cccc(N(C)S(C)(=O)=O)c1)S(C)(=O)=O	none
CCNC(=O)C1(C)CCN(Cc2csc(-c3ccccc3)n2)C1 (centres undefined)	none (no result: DAX1 inh-1, Wee1 degr inh)
CC1(C)Cc2cccc(OCC(=O)NCCc3ccc(S(N)(=O)=O)cc3)c2O1	none (no result: Wee1 degr inh)
O=C(CSc1nc2cc(Cl)ccc2s1)c1cc2ccccc2o1	ssDAF12 agonist 3.4
c1ccc(-c2nnc3n2N=C(c2ccc4ccccc4c2)CS3)nc1	none (no result: DAX1 inh-1, Wee1 degr inh)
Cc1cccc(-c2cccc3c4c([nH]c23)[C@@H]2C[C@H](N(C)C(=O)c3ccccc3C)[C@H]([C@H](C)O)C(=O)N2CC4)c1	none (no result: DAX1 inh-1, Wee1 degr inh)
CN(C)CCCOc1ccc(Cl)cc1Br	none
COc1ccc(-c2noc(C3CCCN(C(=O)Nc4ccccc4F)C3)n2)cc1 (centres undefined)	hgDAF-12 ag 11
COCCNC(=O)C(=O)NNS(=O)(=O)c1ccc(Cl)cc1	DAX1 inh-1 4.5
CCCCCOC(=O)CSc1nnc(-c2cc(OC)c(OC)c(OC)c2)o1	Wee1 degr inh 9.0
Cn1c(=O)[nH]c(=O)c2c1nc(Br)n2C/C=N/NC(=O)c1ccccc1	DAX1 inh-1 4.6
COc1ccc(/C=N/OC(=O)Nc2ccccc2OC)cc1	hgDAF-12 ag 12
CCC1CCCCN1C(=O)CSc1nnc(-c2cccs2)o1 (centres undefined)	ssDAF12 agonist 1.0
CN1CCN(c2nc(-c3ccc(C(C)(C)C)cc3)nc3ccccc23)CC1	hcDAF-12 act 6.2 (no result: Wee1 degr inh)
Cc1cc(Cl)ccc1OCC(=O)NNC(=O)c1cccs1	none (no result: Wee1 degr inh)
CC(=O)OCC(=O)[C@@]12OC(C)(C)O[C@@H]1C[C@H]1[C@@H]3C[C@H](F)C4=CC(=O)C=C[C@]4(C)[C@@]3(F)[C@@H](O)C[C@@]12C	Wee1 degr inh 11 (no result: DAX1 inh-1, hcDAF-12 act, DAX1 inh-2, ssDAF12 agonist, hgDAF-12 ag)
O=c1cc(-c2ccccc2)[nH]c2ccccc12	none
C1CCN(CCC2CCCCN2)CC1 (centres undefined)	none (no result: Wee1 degr inh)
CCC1CCc2sc(C(=O)NNC(=S)NCC3CCCO3)cc2C1 (centres undefined)	none (no result: Wee1 degr inh)
COc1ccc(-n2c(C)cc(-c3cn4cccc(C)c4n3)c2C)cc1	Wee1 degr inh 8.8
CN1C(=O)/C(=C/c2ccc(OCc3cccc(F)c3)cc2)NC1=S	ssDAF12 agonist 1.4 (no result: Wee1 degr inh)
CCOc1cc(NC(=S)NC)c(OCC)cc1NC(=O)c1cccs1	DAX1 inh-1 5.0
CCOC(=O)/C(C#N)=C\C1=C(N2CCCC2)CC(C)(C)OC1	none
CCOC(=O)C1(Cc2cccc(OC)c2)CCCN(C(=O)c2cc(CC(C)C)[nH]n2)C1 (centres undefined)	DAX1 inh-2 3.8 (no result: Wee1 degr inh)
N=c1c2ccccc2nc2n1CCCCCCCCCCC2	none (no result: Wee1 degr inh)
O=C(COc1ncnc2cc(Cl)ccc12)c1ccccc1	none
C(=NOCc1ccccc1)c1ccncc1	none (no result: Wee1 degr inh)
COc1ccc(NC(=O)Nc2ccc(Br)c(C)c2)cc1	DAX1 inh-1 4.9
Cn1c(=O)[nH]c(=O)c2c1nc(Br)n2CCC(=O)c1ccccc1	none
O=C1NC(Cc2ccc(O)cc2)c2nc3cc(F)c(F)cc3c(=O)n2-c2ncccc21 (centres undefined)	none (no result: Wee1 degr inh)
O=C(CSc1nc2ccccc2s1)N1c2ccccc2Sc2ccc(Cl)cc21	none
O=C(NNC1=NCCN1Cc1ccccc1)c1cccc(C(F)(F)F)c1	Wee1 degr inh 10.5
O=[N+]([O-])c1ccc(C2Nc3cccc4cccc(c34)N2)cc1	ssDAF12 agonist 1.6
O=C(O)c1ccc(OCCCCCCOC2CCCCO2)cc1 (centres undefined)	DAX1 inh-1 4.5 (no result: Wee1 degr inh)
COC(=O)[C@]1(Cc2ccccc2)N[C@H](CN(C)C(=O)Nc2ccc(OC)cc2)[C@@H]2C(=O)N(Cc3ccccc3)C(=O)[C@@H]21	none (no result: Wee1 degr inh)
Cc1ccc(S(=O)(=O)N2C[C@H]3[C@H]4C(=O)N(C)C(=O)[C@H]4CC(=O)[C@H]3[C@@H]2c2ccccc2F)cc1	none (no result: DAX1 inh-1, Wee1 degr inh)
CCSc1nnc(NC(=O)/C=C/c2ccco2)s1	hcDAF-12 act 6.0
COc1ccccc1CC(=O)c1ccc(OCc2ccccc2)cc1	none (no result: Wee1 degr inh)
CC(O)(c1ccccc1)c1nc(-c2cccc(C(=O)O)c2)cs1 (centres undefined)	hgDAF-12 ag 11 (no result: DAX1 inh-1, Wee1 degr inh)
Cc1ccc(C(=O)Nc2cc3c(oc2=O)CCCC3=O)cc1	hgDAF-12 ag 11
O=C(N/N=C/c1ccc(Br)s1)Nc1ccccc1	hgDAF-12 ag 11
CCn1c(=O)c(C(=O)NCc2ccc(F)cc2)c(O)c2ccccc21	DAX1 inh-1 4.7 (no result: Wee1 degr inh)
Cc1cc(C)cc(C(=O)Nc2nc3ccccc3[nH]2)c1	none (no result: Wee1 degr inh)
CCn1cc(Cl)c(C(=O)Nc2cccc(C(F)(F)F)c2)n1	none
